Results taken from PubChem BioAssay (EPA / NIEHS).
Values joined by “and” are separate entries in the source; they are usually repeats but may differ in a detail not shown here. Equal values may be shown once. Some compounds were tested as several samples or in several runs, with calls that do not always agree. Active and inactive are the calls of the source. How the source made its calls: active means hit-call score of the fitted dose curve at least 0.9, where 1 is the maximum; inactive means score below 0.9.

Tests used:
[1] = read-out: TIMP metallopeptidase inhibitor 1 (TIMP1), TIMP1 (gene 7076); experiment: BSK_MyoF_TIMP1: BioMAP Diversity Plus: MyoF Assay for TIMP metallopeptidase inhibitor 1 (TIMP1) Biomarker Activity (AID 2284269); conditions: primary human lung fibroblasts
How it was run: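 ELISA quantified TIMP-1 levels after 24 h dosing of primary human lung fibroblasts, with DMSO as baseline. Parallel SRB total protein staining (0.1% SRB after TCA fixation, 560 nm) flagged overt cytotoxicity.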

[2] = read-out: Matrix Metallopeptidase 1 (MMP1), MMP1 (gene 4312); experiment: BSK_BF4T_MMP1: BioMAP Diversity Plus: BF4T Assay for Matrix Metallopeptidase 1 (MMP1) Biomarker Activity (AID 2284270); conditions: primary human bronchial epithelial cells with fibroblasts
Protocol: BSK_BF4T is a cell-based, multiplexed-readout assay that uses bronchial epithelial cells and dermal fibroblasts, a human vascular primary cell, with measurements taken at 24 hours after chemical dosing in a microplate: 96-well plate.BSK_BF4T_MMP1 is an assay component measured in the BSK_BF4T assay. It measures MMP-1 antibody related to regulation of gene expression using ELISA technology.Data from the assay component BSK_BF4T_MMP1 was analyzed at the endpoint, BSK_BF4T_MMP1, in the positive analysis fitting direction relative to DMSO as the negative control and baseline of activity. Using a type of binding reporter, gain or loss-of-signal activity can be used to understand protein changes. To generalize the intended target to other relatable targets, this assay endpoint is annotated to the 'protease' intended target family, where the subfamily is 'matrix metalloproteinase'.
The levels of cell surface (or secreted, indicated by the prefix "s") biomarker endpoints were measured by ELISA. Overt cytotoxicity to cells in confluent adherent cultures (all systems other than the BT system) was assessed by measuring total protein levels using sulforhodamine B (SRB) staining in parallel cultures at the time of biomarker measurements, indicated as SRB endpoints. For proliferation assays for adherent cell types, individual cell types are cultured at sub-confluence and relative cell numbers quantified by SRB staining at time points optimized for each system (48 h: 3C and CASM3C systems; 72 h: BT and HDF3CGF systems; 96 h: SAg system). SRB was performed by staining cells with 0.1% SRB after fixation with 10% TCA and reading wells at 560 nm.Viability and proliferation of PBMC (T cells) was quantified by Alamar Blue reduction for the SAg and BT systems. For PBMC viability (referred to as PBMC Cytotoxicity within the assay endpoint names), cells were plated (75,000/well in a 96-well plate) and then chemical samples added for 1 h before addition of activators, SEB and TSST-1 (20 ng/mL final concentration each). Cells were incubated for 90 h. Then, Alamar Blue (20 uL/well) (Invitrogen, Cat DAL1100) was added for 6 h, and the plates were read with a fluorescence microplate reader at 546/580 nm (excitation/emission). For PBMC proliferation, cells were plated and activated as above but incubated for only 16 h prior to addition of Alamar Blue. Plates were read after 6 h.

[3] = read-out: Matrix Metallopeptidase 3 (MMP3), MMP3 (gene 4314); experiment: BSK_BF4T_MMP3: BioMAP Diversity Plus: BF4T Assay for Matrix Metallopeptidase 3 (MMP3) Biomarker Activity (AID 2284271); conditions: primary human bronchial epithelial cells with fibroblasts
How it was run: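 MMP-3 level read by ELISA after 24 h chemical exposure of bronchial epithelial cell/dermal fibroblast co-cultures, fitted upward relative to DMSO. Parallel cultures stained with 0.1% SRB after TCA fixation gauge overt cytotoxicity.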

[4] = read-out: Tissue plasminogen activator (tPA), PLAT (gene 5327); experiment: BSK_BF4T_tPA: BioMAP Diversity Plus: BF4T Assay for Tissue plasminogen activator (tPA) Biomarker Activity (AID 2284272); conditions: primary human bronchial epithelial cells with fibroblasts
How it was run: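 tPA level quantified by ELISA at 24 h post-treatment in bronchial epithelial/dermal fibroblast co-cultures, gain of signal scored against DMSO baseline. Parallel cultures stained with 0.1% SRB (560 nm) to flag overt cytotoxicity.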

[5] = read-out: Plasminogen Activator Inhibitor-1 (PAI1), SERPINE1 (gene 5054); experiment: BSK_BF4T_PAI1: BioMAP Diversity Plus: BF4T Assay for Plasminogen Activator Inhibitor-1 (PAI1) Biomarker Activity (AID 2284273); conditions: primary human bronchial epithelial cells with fibroblasts
How it was run: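 PAI-1 levels quantified by ELISA 24 h post-dosing in bronchial epithelial cell plus dermal fibroblast cultures. Signal gain referenced to DMSO baseline. Sulforhodamine B total-protein staining of parallel wells checked cytotoxicity.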

[6] = BSK_BF4T_SRB: Viability Assessment in the BioMAP Diversity Plus: BF4T Assay (AID 2284274); conditions: primary human bronchial epithelial cells with fibroblasts;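 on AC50: measured 24 h after compound addition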
How it was run: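 Cytotoxicity measured as total protein: cells fixed with 10% TCA, stained with 0.1% SRB, read at 560 nm. Bronchial epithelial/dermal fibroblast co-culture, 24 h after dosing, with positive-direction fitting relative to DMSO.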

[7] = read-out: urokinase Plasminogen Activator (uPA), PLAU (gene 5328); experiment: BSK_BF4T_uPA: BioMAP Diversity Plus: BF4T Assay for urokinase Plasminogen Activator (uPA) Biomarker Activity (AID 2284275); conditions: primary human bronchial epithelial cells with fibroblasts
How it was run: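 uPA levels measured by ELISA at 24 hours in BF4T cultures (bronchial epithelial cells plus dermal fibroblasts) and compared with DMSO; cytotoxicity tracked in parallel cultures by sulforhodamine B staining.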

[8] = read-out: Matrix Metallopeptidase 9 (MMP9), MMP9 (gene 4318); experiment: BSK_BF4T_MMP9: BioMAP Diversity Plus: BF4T Assay for Matrix Metallopeptidase 9 (MMP9) Biomarker Activity (AID 2284276); conditions: primary human bronchial epithelial cells with fibroblasts
How it was run: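 MMP-9 levels were measured by ELISA after 24 h exposure of bronchial epithelial cell/dermal fibroblast co-cultures, with DMSO as baseline. Parallel cultures were stained with 0.1% SRB after TCA fixation, read at 560 nm, to flag overt cytotoxicity.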

[9] = read-out: Interleukin-8 (IL8), CXCL8 (gene 3576); experiment: BSK_IMphg_IL8: BioMAP Diversity Plus: IMphg Assay for Interleukin-8 (IL8) Biomarker Activity (AID 2284277); conditions: primary human endothelial cells with macrophages
How it was run: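 IL-8 levels were measured by ELISA 24 h after dosing in primary human venular endothelial cell–macrophage cultures, referenced to DMSO; parallel SRB staining monitored overt cytotoxicity.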

[10] = read-out: Intercellular Adhesion Molecule 1 (ICAM1), ICAM1 (gene 3383); experiment: BSK_BE3C_ICAM1: BioMAP Diversity Plus: BE3C Assay for Intercellular Adhesion Molecule 1 (ICAM1) Biomarker Activity (AID 2284278); conditions: primary human bronchial epithelial cells
How it was run: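 Here, ICAM-1 levels on confluent human bronchial epithelial primary cells are read by ELISA at 24 h after chemical dosing. Parallel SRB staining (0.1% after 10% TCA fixation, 560 nm) checks cytotoxicity.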

Measured: AC50

NCC(F)(F)C(F)(F)C(F)(F)C(F)(F)C(F)(F)C(F)(F)C(F)(F)F
inactive: all assays above

CCCCCCCCCCCCCC[N+](C)(C)C
active: [1] 3.32 µM

OCCC(F)(F)C(F)(F)C(F)(F)C(F)(F)C(F)(F)C(F)(F)C(F)(F)C(F)(F)F
inactive: [2] | [3]
active: [1] 13.1 µM and 9.78 µM | [4] 8.17 µM and 7.72 µM | [5] 23.8 µM and 18.6 µM | [6] 27.2 µM and 34.7 µM | [7] 30 µM and 17.7 µM | [8] 28 µM and 16.3 µM | [9] 30 µM and 44.7 µM | [10] 22.2 µM and 46.7 µM

OCCC(F)(F)C(F)(F)C(F)(F)C(F)(F)C(F)(F)C(F)(F)F
inactive: all assays above

C=C(C)C(=O)OCCC(F)(F)C(F)(F)C(F)(F)C(F)(F)C(F)(F)C(F)(F)F
inactive: all assays above

C[C@@H]1C[C@H]2[C@@H]3CCC4=CC(=O)C=C[C@]4(C)[C@@]3(F)[C@@H](O)C[C@]2(C)[C@@]1(O)C(=O)COP(=O)(O)O
inactive: [1] | [2] | [3] | [4] | [5] | [6] | [7] | [8] | [10]
active: [1] 0.562 µM | [9] 309 nM and 884 nM

FC(F)(I)C(F)(F)C(F)(F)C(F)(F)C(F)(F)C(F)(F)I
inactive: [3] | [9]
active: [1] 7.01 µM [middle of 5 runs] | [2] 23.4 µM [middle of 5 runs] | [3] 19.3 µM [middle of 4 runs] | [4] 7.56 µM [middle of 5 runs] | [5] 19.3 µM [middle of 5 runs] | [6] 21.9 µM [middle of 5 runs] | [7] 14.4 µM [middle of 5 runs] | [8] 18.9 µM [middle of 5 runs] | [9] 47.1 µM [middle of 4 runs] | [10] 32.3 µM [middle of 5 runs]
